We go through 33 molecules from PubChem BioAssay AID1345085 (National Center for Advancing Translational Sciences (NCATS), 2018).

Inconclusive results are not listed. A number with no mark means an inactive call. Calls of active or inactive are those of the source. Calls come from the whole dose curve; as a rule, active = well fitted cell-killing curve with a large enough effect; inconclusive = small, poorly fitted or top-dose-only effect, or effect the other way; inactive = no such curve, though single readings can be large or run the other way.
% is set by controls: 0 for no effect and ±100 for the full control effect; potency is the fitted concentration of half-maximal effect.

The subject of the assay is CASKI. Briefly: Confirmatory qHTS for gynecologic anti-cancer compounds from libraries of approved drugs and bioactive compounds. Note: nearly all actives have a fitted effect of over 55% in size. The settings on record: gynecologic cancer cell panel viability, ATPlite luminescence, 48 h; series mostly up to 57.6 µM; activity change, negative = viability loss: at the top concentration. The essentials: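 Seeding 1,000 cells per well preceded overnight (16 h) attachment, after which 48 h drug treatment across 57.5 uM–0.977 nM (11 points) was applied. Remaining cellular ATP, detected by ATPlite luminescence, defined IC50.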
On the technique in general: qHTS replaces the single test concentration by a dilution series.
For `CN(c1nccc(=O)[nH]1)C1CCN(c2nc3ccccc3n2Cc2ccc(F)cc2)CC1`, the “activity change, negative = viability loss” value was -4.26%.
Turning to `O=C1Cc2cc(CCN3CCN(c4nsc5ccccc45)CC3)c(Cl)cc2N1`, the “activity change, negative = viability loss” value was 1.02%.
With `COc1cc(Nc2ncc3c(n2)-c2ccc(Cl)cc2C(c2c(F)cccc2OC)=NC3)ccc1C(=O)O`, the Potency is 19.3 µM (active).
With `COc1cc(Nc2ncc(F)c(Nc3ccc4c(n3)N(COP(=O)(O)O)C(=O)C(C)(C)O4)n2)cc(OC)c1OC`, the Potency was 5.44 µM (active).
Turning to `Cc1ccccc1C(OCCN(C)C)c1ccccc1` (stereo not drawn), the “activity change, negative = viability loss” value was -8.95%.
For the molecule `Cc1cc(Nc2cc(N3CCN(C)CC3)nc(Sc3ccc(NC(=O)C4CC4)cc3)n2)n[nH]1`, the “activity change, negative = viability loss” value is -30.6%.
For the molecule `CCCC(=O)O[C@]1(C(=O)CCl)[C@@H](C)C[C@H]2[C@@H]3CCC4=CC(=O)C=C[C@]4(C)[C@@]3(F)C(=O)C[C@@]21C`, the Potency is 30.6 µM (active).
In the case of `CNC(=O)c1ccccc1Nc1nc(Nc2ccc(N3CCOCC3)cc2OC)ncc1Cl`, the Potency is 6.11 µM (active).
On the same count and under the same terms, as for `CC(C)CC(=O)Nc1n[nH]c2c1CN(C(=O)C1CCN(C)CC1)C2(C)C`, the figure is 3.43 µM (active).
For the molecule `Cc1ccc(C(=O)Nc2ccc(Oc3cc4cnn(C)c4cc3-c3cn[nH]c3)c(F)c2)c(=O)n1-c1ccc(F)cc1`, the “activity change, negative = viability loss” value was -29.1%.
In the case of `CC(Oc1ccc2[nH]nc(/C=C/c3cnn(CCO)c3)c2c1)c1c(Cl)cncc1Cl` (stereo not drawn), the Potency is 5.44 µM (active).
As to `FC(F)(F)c1ccc(/C=C/c2nc(COc3ccc(CCCCn4ccnn4)cc3)co2)cc1`, the Potency was 0.137 µM (active).
Turning to `CCCCc1oc2ccccc2c1C(=O)c1cc(I)c(OCCN(CC)CC)c(I)c1`, the Potency is 79.4 µM (active).
Consider `COc1cc(N2CCC(N(C)C)CC2)ccc1Nc1ncc(Cl)c(Nc2ccccc2P(C)(C)=O)n1`, for which the Potency was 7.69 µM (active).
Take `CCCCc1oc2ccc(NS(C)(=O)=O)cc2c1C(=O)c1ccc(OCCCN(CCCC)CCCC)cc1`: the Potency was 27.3 µM (active).
Turning to `CC(C)c1nn(-c2c(Cl)cccc2Cl)c2nc(Cc3ccc(OCCO)cc3)[nH]c(=O)c12`, the Potency was 0.137 µM (active).
As for `CC(C)C[C@H](NC(=O)[C@H](Cc1ccccc1)NC(=O)c1cnccn1)B(O)O`, the Potency is 0.0343 µM (active).
Regarding `O=C1N(c2ccccc2)c2ccccc2C1(Cc1ccncc1)Cc1ccncc1`, the “activity change, negative = viability loss” value was 8.36%.
For `CCS(=O)(=O)N1CCN(c2ccc(Nc3ncc(C(N)=O)c(NC4CC4)n3)cc2)CC1`, the Potency is 10.9 µM (active).
Take `C[C@]12CCC(=O)C=C1CC[C@@H]1[C@@H]2[C@@H](O)C[C@@]2(C)[C@H]1CC[C@]2(O)C(=O)CO`: the “activity change, negative = viability loss” value was 21.2%.
For the molecule `Cc1ccc(NC(=O)c2ccc(CN3CCN(C)CC3)cc2)cc1Nc1nccc(-c2cccnc2)n1`, the “activity change, negative = viability loss” value is -19.5%.
For `NC(=O)c1cnc(-c2ccc(C3(N)CCC3)cc2)c(-c2ccccc2)c1`, the Potency is 21.7 µM (active).
For the molecule `Nc1ccccc1NC(=O)c1ccc(CNc2nccc(-c3cccnc3)n2)cc1`, the Potency was 8.63 µM (active).
In the case of `CN1CCN(c2cccc(Nc3nc4c(-c5ccc(S(C)(=O)=O)cc5)cccn4n3)c2)CC1`, the “activity change, negative = viability loss” value is -30.9%.
Turning to `COc1cc(N2CCC(N3CCN(C)CC3)CC2)ccc1Nc1ncc(Cl)c(Nc2ccccc2S(=O)(=O)C(C)C)n1`, the Potency is 12.2 µM (active).
As to `Cc1cnc(Nc2ccc(OCCN3CCCC3)cc2)nc1Nc1cccc(S(=O)(=O)NC(C)(C)C)c1`, the Potency is 19.3 µM (active).
Turning to `CN1C(=O)C(Cc2c[nH]c3ccccc23)NC1=S` (stereo not drawn), the “activity change, negative = viability loss” value is -7.58% [at 19.5 µM].
For `COCCOc1ccc2c(c1)ncn2-c1ccc2cccc(N3CCC(N)CC3)c2n1`, the Potency is 27.3 µM (active).
`CCN1C[C@H](C)n2c(c(O)c3c(=O)n(Cc4ccc(F)c(Cl)c4)nc(C(=O)NC)c32)C1=O`: the “activity change, negative = viability loss” value is 13.6%.
Regarding `CN(C)CCC(CSc1ccccc1)Nc1ccc(S(=O)(=O)NC(=O)c2ccc(N3CCN(Cc4ccccc4-c4ccc(Cl)cc4)CC3)cc2)cc1[N+](=O)[O-]` (stereo not drawn), the Potency was 3.85 µM (active).
As to `CN(C)C1CCN(C(=O)c2ccc(NC(=O)Nc3nc(N4CCOCC4)nc(N4CCOCC4)n3)cc2)CC1`, the Potency was 0.273 µM (active).
On to `c1cc(N[C@@H]2CCNC2)nc(-c2cnc3ccc(-c4cn[nH]c4)cn23)c1`, for which the Potency was 27.3 µM (active).
Regarding `CCC1=CC2CN(C1)Cc1c([nH]c3ccccc13)[C@@](C(=O)OC)(c1cc3c(cc1OC)N(C)[C@H]1[C@@](O)(C(=O)OC)[C@H](OC(C)=O)[C@]4(CC)C=CCN5CC[C@]31[C@@H]54)C2` (stereo partly drawn), the “activity change, negative = viability loss” value is -2.39% [at 19.5 µM].
